DAX1 inh-1: inhibits human nuclear receptor DAX1 | HEK293 Gal4-DAX1 luciferase reporter, luminescence | actives 0.99% (n = 340,000) | inhibition, % at 6.75 µM | P51843;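 active = inhibition above the mean over all tested compounds plus 3 SD, cut at about 4.2% in these data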;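 note: 0% = DAX1-transfected cells with DMSO and 100% = empty-vector control cells with DMSO; inhibition shows as a rise in luminescence from relieved DAX1 repression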
hgDAF12 agonist: agonists of H. glycines DAF-12 nuclear receptor | HEK293 GAL4-hgDAF12 UAS-luciferase reporter, agonist luminescence; normalized to butyrate control | activation, % at 6.8 µM | actives 1.8% (n = 370,000);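 active = activation above a cutoff set at the mean of all screened compounds plus 3 SD, cut at about 10% in these data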;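 note: 0% = DMSO wells and 100% = sodium butyrate wells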
DAX1 inh-2: inhibitors of DAX1 repression of SF-1 activated StAR promoter; inhibition, % at 6.8 µM; HEK293T StAR-luciferase reporter, SF-1/DAX-1 repression relief; AID 652010; actives 1.1% (n = 370,000);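 active = inhibition above the mean over all tested compounds plus 3 SD, cut at about 3.6% in these data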;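 note: 0% = DAX-1 cells with DMSO and 100% = cells lacking DAX-1 with DMSO; higher inhibition means more luminescence from relief of DAX-1 repression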
hcDAF-12 act: activates DAF-12 receptor from parasite H. contortus; AID 652067; actives 1.4% (n = 370,000); activation, % at 6.8 µM; HEK293 hcDAF-12 lit1-tk-luc reporter, luminescence; 0% DMSO, 100% Δ7-dafachronic acid;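 active = activation above the mean of all tested compounds plus 3 SD, cut at about 5.5% in these data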;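 note: 100% = response to 3 µM Δ7-dafachronic acid high control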
ssDAF12 agonist: S. stercoralis DAF-12 activation, primary screen; HEK293 ssDAF-12/GRIP1 lit1-tk-luc reporter, luminescence; % of 3 µM dafachronic acid response; activation, % at 6.8 µM; actives 1% (n = 370,000); AID 652126;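 active = activation above the mean over all tested compounds plus 3 SD, cut at about 0.9% in these data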;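 note: 0% = DMSO-only wells and 100% = 3 µM delta7-dafachronic acid wells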
DAX1 conf: NR0B1 (human) inhibition, confirmation; shares compounds with DAX1 inh-2; inhibition, % at 6.8 µM; AID 652134; HEK293T StAR-promoter luciferase reporter, SF-1/DAX-1 repression; actives 87% (n = 2,400);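 active = inhibition above the average of every tested compound plus 3 SD, cut at about 3.8% in these data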;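 note: 0% = DAX-1 cells with DMSO and 100% = no DAX-1 control cells with DMSO; active compounds raise luminescence by relieving repression of the StAR reporter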
Target sequence (P51843 whole entry, looked up): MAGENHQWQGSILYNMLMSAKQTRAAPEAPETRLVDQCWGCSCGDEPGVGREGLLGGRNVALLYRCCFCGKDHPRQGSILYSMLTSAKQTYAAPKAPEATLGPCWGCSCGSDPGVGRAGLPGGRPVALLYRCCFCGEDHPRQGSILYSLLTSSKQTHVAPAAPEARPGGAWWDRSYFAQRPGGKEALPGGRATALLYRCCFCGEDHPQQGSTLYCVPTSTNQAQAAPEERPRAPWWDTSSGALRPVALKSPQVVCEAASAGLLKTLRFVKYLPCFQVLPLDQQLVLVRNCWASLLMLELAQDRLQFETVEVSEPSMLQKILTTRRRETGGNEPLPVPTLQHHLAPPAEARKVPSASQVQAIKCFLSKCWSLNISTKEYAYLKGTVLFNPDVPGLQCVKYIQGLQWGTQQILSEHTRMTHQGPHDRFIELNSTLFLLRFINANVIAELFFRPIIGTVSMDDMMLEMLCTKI
SF1 AF2mut Luc: nonselective inhibitor or artifact in SF-1 mutant DAX1 counter-screen; HEK293 StAR-luciferase, SF-1 AF2 mutant, luminescence; actives 78% (n = 2,400); shares compounds with DAX1 inh-2; inhibition, % at 6.8 µM;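 active = inhibition above the mean of all tested compounds plus 3 SD, cut at about 3% in these data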;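 note: 0% = DAX-1 transfected cells with DMSO and 100% = cells without DAX-1 with DMSO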
The depositor's hits bear a star; x = not tested or not shown. Sampled rows, rich in hits. Any-hit rate of the full collection: about 4.1%.

SMILES	DAX1 inh-1	hgDAF12 agonist	DAX1 inh-2	hcDAF-12 act	ssDAF12 agonist	DAX1 conf	SF1 AF2mut Luc
COc1ccc(/C(N)=N/OC(=O)C2CCCCC2)cc1	1	9	5.9*	0	0	8.9*	5.8*
c1ccc2nc(NN=C3CCCCC3)ccc2c1	3	10	4.5*	6.7*	1.8*	7.4*	3.1*
CCN1C(=O)/C(=C/C=C2/SCCN2C)SC1=S	4	10	4.7*	5.8*	0	11*	5.6*
CCN(c1ccc(OCC(=O)OCC(=O)c2c(N)n(C)c(=O)n(C)c2=O)cc1)S(=O)(=O)c1ccccc1	0	-1	5.2*	-1	-1	2	2
O=C(c1ccc2nc(Cc3ccccc3F)oc2c1)N1CC[C@H](O)C1	0	6	6.2*	4	-1	5.9*	1
O=[N+]([O-])c1ccc(C=NN2CCCCCC2)cc1	5.6*	10	6.7*	4	0	6.9*	5.7*
CC(=O)c1sc(NC(=O)C2COc3ccccc3O2)nc1C (stereo unspecified)	-2	4	3	0	0	x	x
O=C(Nc1ccc(Cl)cc1[N+](=O)[O-])c1ccc2c(c1)OCCO2	0	6	4.7*	2	-1	10*	4.2*
COc1cccc(CCNC(=O)CCc2nc(-c3ccccc3F)no2)c1	x	3	0	0	-1	x	x
O=C(NCc1ccco1)C1CCN(S(=O)(=O)c2cccc3cccnc23)CC1	2	1	0	1	-2	x	x
O=C(CCN1C(=O)/C(=C\C=C\c2ccccc2)SC1=S)Nc1cccc(C(=O)O)c1	2	2	4.9*	0	-1	6.2*	2
Cn1c(=O)c(C(=O)c2ccccc2)nc2ccccc21	-1	0	0	-1	-1	x	x
CCOC(=O)Cn1cc(CN2C(C(=O)OC)CN(C3CCCC3)CCS2(=O)=O)nn1 (stereo unspecified)	x	3	0	-2	0	x	x
CCOC(=O)c1nn(-c2ccc3c(c2)OCCO3)cc1O	0	13*	8.0*	3	-1	9.7*	5.7*
OCCCN1CCC2(CCC(c3ccccc3)CC2)C1 (stereo unspecified)	x	2	0	2	-2	x	x
O=C(O)c1cccnc1SC1CC(=O)N(c2ccccc2)C1=O (stereo unspecified)	1	0	0	0	-1	x	x
COc1ccc(Nc2nc(-c3ccccc3)c3ccccc3n2)cc1	0	0	0	2	-1	x	x
Cc1ccc(OCc2csc(N)n2)cc1	1	7	5.1*	1	-1	3	2
Cc1cc2nc(-c3cccc(Cl)c3)c(Cc3cccc(Cl)c3)n2c(C)c1Br	x	2	1	3	0	x	x
Cc1cccc(C(=O)Nc2ccn(C)n2)c1	2	8	4.9*	0	-1	5.8*	3.0*
COC(=O)[C@]12C[C@H](CC(=O)N3CCN(C(=O)c4ccco4)CC3)C(=O)N(Cc3ccco3)C1=C[C@H](COCc1ccccc1)O[C@@H]2C	x	-3	0	-2	-1	x	x
CN(C(=O)COC(=O)COc1ccc(N(C)S(=O)(=O)c2ccc(Cl)cc2)cc1)c1ccccc1	1	-3	1	0	-1	x	x
COCC(=O)Nc1cc(C(=O)NCCc2ccccc2)ccc1Cl	1	8	5.7*	5.8*	-1	9.3*	3.3*
COC(=O)c1ccccc1NC(=O)N1CCc2ccc(NC(=O)c3ccccn3)cc2C1	1	7	5.1*	1	0	-4	-3
C=CCN1C(=O)[C@@H](CC(=O)N2CCCC2)[C@]2(C(=O)OCC)CCCCC/C=C/12	x	-3	1	0	-1	x	x
Cc1ccc2nc(-c3ccc4c(c3)OCCO4)cn2c1	-10	-12	-3	-5	-2	x	x

High-throughput results: PubChem, The Scripps Research Institute Molecular Screening Center
